Measurements from the supplement of paper PMC11732987, “Enantioselective OTUD7B fragment discovery through chemoproteomics screening and high-throughput optimisation” (Communications Chemistry, 2025).

Legend:
Test in all cases: log2 ratio of Biotin-Ahx-Ub-VS probe labelling (fragment/DMSO); higher = less target engagement (more negative = stronger competition), active = hit call of the paper (q ≤ 0.05, log2 ratio ≤ -1)
Conditions in all cases: compound concentration: 200 uM; treatment time: 3 h
USP34 = USP34 (UniProt Q70CQ2)
USP34, sequence (Q70CQ2 whole entry, the tested form may be a part): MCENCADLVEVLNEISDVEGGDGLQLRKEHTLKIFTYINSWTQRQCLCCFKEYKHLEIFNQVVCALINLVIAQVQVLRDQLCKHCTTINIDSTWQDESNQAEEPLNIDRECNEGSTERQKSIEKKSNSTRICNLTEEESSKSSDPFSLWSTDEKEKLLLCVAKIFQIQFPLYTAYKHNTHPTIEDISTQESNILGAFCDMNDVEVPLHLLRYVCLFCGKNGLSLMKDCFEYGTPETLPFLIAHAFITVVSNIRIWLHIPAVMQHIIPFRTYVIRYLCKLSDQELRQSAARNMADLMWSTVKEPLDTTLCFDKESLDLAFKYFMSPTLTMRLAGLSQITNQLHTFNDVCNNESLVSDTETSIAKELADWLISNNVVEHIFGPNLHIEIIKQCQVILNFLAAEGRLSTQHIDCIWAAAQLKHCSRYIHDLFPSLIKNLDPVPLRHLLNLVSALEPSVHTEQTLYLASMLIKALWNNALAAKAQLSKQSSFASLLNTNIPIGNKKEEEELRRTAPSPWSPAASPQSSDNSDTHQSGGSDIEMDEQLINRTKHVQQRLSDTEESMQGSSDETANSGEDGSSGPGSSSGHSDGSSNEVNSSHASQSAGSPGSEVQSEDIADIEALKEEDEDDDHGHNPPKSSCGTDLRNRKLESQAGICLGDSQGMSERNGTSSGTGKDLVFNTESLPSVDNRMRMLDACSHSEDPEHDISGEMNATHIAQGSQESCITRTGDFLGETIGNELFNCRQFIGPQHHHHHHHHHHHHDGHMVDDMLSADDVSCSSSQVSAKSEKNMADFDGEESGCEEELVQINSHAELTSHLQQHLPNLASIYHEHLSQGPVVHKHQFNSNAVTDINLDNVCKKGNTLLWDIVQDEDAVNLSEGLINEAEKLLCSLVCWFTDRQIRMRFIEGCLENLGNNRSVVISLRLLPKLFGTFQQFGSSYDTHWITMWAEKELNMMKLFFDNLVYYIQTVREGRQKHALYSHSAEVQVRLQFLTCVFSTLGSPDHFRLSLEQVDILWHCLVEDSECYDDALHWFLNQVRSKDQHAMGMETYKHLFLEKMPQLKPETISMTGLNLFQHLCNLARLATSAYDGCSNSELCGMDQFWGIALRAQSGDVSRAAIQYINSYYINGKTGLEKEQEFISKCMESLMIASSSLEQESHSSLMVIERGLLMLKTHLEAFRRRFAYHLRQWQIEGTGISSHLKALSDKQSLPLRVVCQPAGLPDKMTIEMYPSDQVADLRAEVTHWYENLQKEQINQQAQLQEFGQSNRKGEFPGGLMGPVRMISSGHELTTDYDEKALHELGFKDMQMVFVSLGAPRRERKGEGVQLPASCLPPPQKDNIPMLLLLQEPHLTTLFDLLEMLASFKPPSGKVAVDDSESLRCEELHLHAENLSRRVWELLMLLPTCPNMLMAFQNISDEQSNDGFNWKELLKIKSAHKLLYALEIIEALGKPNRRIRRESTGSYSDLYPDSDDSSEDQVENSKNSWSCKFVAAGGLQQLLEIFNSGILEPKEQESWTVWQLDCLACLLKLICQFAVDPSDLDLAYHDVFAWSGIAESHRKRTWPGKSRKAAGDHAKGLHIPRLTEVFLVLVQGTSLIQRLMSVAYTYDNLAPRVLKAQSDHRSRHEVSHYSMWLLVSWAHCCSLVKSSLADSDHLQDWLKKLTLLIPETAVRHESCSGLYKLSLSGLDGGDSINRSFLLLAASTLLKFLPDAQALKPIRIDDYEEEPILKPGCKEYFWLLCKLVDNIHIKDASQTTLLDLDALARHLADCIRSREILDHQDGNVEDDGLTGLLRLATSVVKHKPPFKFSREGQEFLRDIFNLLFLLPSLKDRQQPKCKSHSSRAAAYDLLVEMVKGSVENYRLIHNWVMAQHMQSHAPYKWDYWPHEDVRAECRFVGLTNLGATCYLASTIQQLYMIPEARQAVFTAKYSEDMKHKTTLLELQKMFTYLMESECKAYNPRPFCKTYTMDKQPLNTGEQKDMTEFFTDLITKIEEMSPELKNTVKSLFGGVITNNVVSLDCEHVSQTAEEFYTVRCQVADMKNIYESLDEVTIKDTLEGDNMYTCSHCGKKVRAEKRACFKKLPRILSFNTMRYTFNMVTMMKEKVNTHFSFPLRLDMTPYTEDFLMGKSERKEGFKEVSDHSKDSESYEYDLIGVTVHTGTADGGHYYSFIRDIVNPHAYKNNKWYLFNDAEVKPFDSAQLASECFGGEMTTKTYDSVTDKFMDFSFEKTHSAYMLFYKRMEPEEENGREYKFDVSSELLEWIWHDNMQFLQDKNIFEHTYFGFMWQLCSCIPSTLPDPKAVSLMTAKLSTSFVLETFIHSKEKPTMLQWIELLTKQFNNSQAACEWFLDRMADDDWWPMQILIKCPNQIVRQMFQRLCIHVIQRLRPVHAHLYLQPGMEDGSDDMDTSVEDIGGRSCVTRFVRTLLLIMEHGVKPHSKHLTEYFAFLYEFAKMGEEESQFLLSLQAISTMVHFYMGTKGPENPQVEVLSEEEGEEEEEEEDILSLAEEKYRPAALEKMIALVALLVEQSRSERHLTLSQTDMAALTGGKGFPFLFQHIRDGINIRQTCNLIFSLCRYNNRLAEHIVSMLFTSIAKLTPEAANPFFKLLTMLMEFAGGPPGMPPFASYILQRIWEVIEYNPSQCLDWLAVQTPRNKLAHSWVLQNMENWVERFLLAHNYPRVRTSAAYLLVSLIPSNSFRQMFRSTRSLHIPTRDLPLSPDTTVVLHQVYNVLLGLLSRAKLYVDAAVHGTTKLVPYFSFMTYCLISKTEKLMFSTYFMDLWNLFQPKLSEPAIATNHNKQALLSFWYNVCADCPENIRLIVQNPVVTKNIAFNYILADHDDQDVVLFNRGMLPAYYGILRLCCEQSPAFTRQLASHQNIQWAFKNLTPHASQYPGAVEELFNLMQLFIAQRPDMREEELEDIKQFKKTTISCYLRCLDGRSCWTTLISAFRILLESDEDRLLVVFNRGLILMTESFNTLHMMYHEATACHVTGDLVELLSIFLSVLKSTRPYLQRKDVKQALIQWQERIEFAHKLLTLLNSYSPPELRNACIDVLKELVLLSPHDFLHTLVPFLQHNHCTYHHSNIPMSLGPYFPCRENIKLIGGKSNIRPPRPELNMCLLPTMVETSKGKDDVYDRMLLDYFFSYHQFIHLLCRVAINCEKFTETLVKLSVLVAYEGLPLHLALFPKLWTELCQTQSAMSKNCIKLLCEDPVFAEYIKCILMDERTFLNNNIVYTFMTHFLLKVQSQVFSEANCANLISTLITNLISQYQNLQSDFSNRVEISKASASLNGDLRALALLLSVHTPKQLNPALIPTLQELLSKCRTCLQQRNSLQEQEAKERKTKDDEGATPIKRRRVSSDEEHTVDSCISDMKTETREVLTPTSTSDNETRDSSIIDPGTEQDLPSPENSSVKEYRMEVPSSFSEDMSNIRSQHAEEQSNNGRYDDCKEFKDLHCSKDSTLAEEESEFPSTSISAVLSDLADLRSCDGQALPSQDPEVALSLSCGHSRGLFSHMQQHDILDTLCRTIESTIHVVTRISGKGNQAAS
Procedure, shortened: (§1)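 HEK293T lysate in Tris/CHAPS/IGEPAL buffer with protease inhibitors (495 µg per sample) was given fragment at 200 µM or vehicle for 3 h, in triplicate. It then received Biotin-Ahx-Ub-VS at 0.5 µM final for 1 h. Labelled DUBs were NeutrAvidin-enriched, digested with LysC and trypsin, and run by diaPASEF LC-MS/MS. Values are average log2 fragment/vehicle ratios by unpaired t-test on global-median-normalised Spectronaut quantities of proteins with ≥2 unique peptides.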

USP36 = target: T1, USP36 (UniProt Q9P275)
T1 sequence (whole entry): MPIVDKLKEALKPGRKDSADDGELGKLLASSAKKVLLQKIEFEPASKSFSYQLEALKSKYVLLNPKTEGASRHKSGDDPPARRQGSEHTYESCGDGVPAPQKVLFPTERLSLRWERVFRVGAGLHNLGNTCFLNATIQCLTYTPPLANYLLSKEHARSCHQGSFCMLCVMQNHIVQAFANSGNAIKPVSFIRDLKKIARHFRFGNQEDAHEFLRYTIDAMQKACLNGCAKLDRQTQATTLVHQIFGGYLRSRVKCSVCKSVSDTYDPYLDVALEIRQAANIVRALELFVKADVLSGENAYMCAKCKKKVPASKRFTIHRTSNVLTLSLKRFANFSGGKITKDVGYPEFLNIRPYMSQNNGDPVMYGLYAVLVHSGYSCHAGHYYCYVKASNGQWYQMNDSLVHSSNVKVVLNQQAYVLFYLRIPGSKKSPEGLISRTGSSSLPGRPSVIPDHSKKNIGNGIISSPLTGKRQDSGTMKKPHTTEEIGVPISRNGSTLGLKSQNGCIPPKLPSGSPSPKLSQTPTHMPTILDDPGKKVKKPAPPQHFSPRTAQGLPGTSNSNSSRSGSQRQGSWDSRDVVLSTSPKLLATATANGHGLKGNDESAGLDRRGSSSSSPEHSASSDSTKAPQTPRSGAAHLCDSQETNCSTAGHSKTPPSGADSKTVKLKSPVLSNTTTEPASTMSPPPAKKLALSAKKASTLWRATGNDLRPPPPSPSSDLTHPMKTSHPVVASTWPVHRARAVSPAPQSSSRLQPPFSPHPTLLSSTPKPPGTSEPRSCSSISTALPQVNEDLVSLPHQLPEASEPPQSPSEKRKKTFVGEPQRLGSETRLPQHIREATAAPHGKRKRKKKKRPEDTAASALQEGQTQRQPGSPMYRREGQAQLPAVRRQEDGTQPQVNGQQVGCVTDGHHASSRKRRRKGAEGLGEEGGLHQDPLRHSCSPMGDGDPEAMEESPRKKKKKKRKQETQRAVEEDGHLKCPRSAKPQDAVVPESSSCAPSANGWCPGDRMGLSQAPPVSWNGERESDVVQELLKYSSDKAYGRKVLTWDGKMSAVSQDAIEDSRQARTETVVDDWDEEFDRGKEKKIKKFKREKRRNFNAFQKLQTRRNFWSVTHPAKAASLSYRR
Procedure, shortened: as §1

USP38 = target: T2, USP38 (UniProt Q8NB14)
T2 sequence (whole entry): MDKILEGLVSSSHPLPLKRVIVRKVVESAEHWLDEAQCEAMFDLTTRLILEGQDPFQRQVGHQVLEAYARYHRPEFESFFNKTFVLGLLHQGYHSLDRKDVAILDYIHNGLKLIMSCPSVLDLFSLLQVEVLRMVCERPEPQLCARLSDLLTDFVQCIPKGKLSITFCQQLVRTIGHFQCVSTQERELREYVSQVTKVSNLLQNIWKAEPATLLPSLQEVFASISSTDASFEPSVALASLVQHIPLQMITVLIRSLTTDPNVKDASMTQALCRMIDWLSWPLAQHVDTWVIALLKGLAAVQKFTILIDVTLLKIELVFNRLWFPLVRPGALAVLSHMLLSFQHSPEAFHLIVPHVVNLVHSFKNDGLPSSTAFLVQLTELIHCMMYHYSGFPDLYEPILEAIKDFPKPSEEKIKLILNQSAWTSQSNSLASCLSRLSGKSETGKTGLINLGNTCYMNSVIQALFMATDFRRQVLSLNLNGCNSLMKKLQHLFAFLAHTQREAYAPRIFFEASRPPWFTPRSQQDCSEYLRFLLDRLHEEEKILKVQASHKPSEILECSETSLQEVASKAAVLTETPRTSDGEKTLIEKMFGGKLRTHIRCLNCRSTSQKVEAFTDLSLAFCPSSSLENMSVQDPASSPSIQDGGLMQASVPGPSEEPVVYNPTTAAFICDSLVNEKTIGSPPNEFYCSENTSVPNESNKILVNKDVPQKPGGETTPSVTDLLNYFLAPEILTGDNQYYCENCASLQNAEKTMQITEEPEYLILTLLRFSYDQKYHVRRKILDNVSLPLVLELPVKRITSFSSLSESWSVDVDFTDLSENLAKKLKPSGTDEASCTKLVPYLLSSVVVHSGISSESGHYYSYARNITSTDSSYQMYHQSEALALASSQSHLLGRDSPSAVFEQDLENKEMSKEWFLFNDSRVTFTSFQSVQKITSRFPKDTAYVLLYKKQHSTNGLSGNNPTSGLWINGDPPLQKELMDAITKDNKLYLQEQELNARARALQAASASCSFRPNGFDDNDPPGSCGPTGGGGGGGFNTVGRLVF
Procedure, shortened: as §1

USP39 = target: T3, USP39 (UniProt Q53GS9)
T3 sequence (whole entry): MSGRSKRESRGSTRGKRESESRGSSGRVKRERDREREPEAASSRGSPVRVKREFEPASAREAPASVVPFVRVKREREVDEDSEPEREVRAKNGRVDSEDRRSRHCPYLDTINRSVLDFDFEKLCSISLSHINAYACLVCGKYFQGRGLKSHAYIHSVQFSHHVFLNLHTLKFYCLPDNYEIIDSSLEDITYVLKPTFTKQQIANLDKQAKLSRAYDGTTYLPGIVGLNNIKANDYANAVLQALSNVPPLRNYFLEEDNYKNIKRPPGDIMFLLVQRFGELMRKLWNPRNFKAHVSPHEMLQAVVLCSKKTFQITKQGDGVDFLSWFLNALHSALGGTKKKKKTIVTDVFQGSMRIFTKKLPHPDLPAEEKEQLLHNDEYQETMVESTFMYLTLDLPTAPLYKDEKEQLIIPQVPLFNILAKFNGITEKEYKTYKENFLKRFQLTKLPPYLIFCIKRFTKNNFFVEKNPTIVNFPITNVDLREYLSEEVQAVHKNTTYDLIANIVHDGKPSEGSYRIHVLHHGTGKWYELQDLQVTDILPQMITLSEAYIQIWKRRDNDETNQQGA
Procedure, shortened: as §1

USP4 = target: T4, USP4 (UniProt Q13107)
T4 sequence (whole entry): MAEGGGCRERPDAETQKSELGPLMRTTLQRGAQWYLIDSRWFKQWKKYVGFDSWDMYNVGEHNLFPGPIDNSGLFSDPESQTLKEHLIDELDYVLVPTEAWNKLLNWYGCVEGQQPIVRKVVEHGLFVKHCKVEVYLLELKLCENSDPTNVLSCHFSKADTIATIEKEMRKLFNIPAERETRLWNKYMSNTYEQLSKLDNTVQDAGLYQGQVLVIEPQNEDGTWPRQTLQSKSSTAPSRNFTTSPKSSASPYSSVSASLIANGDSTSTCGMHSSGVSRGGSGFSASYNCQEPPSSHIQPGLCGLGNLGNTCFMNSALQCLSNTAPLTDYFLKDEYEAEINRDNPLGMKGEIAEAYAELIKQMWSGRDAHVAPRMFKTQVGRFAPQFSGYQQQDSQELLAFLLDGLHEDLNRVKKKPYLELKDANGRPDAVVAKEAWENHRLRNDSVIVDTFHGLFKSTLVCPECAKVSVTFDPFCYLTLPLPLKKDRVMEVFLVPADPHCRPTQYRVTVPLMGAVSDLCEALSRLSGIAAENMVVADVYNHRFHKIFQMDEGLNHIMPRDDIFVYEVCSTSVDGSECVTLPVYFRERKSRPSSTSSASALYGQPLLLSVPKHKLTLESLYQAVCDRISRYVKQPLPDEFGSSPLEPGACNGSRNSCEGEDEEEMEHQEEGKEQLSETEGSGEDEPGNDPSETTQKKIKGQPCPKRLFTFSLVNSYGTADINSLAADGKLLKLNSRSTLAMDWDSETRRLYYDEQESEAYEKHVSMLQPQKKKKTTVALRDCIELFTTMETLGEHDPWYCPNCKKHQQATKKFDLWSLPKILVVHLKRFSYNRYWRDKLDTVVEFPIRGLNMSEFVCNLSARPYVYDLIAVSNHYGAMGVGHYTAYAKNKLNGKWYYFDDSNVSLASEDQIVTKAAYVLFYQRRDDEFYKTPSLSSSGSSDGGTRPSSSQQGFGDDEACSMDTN
Procedure, shortened: as §1

Measured: log2 ratio of Biotin-Ahx-Ub-VS probe labelling

Cl.O=C(CCl)N1CCC(n2nc3ccccc3n2)CC1
inactive: USP34 -0.257 | USP36 0.0455 | USP38 -0.223 | USP39 -0.0437 | USP4 -0.443
